Screen size: about 2,100 compounds; about 1,100 (52%) were called active. Roughly 27% stayed inconclusive and do not appear here. The call rests on the fitted dose curve; in most records, active means well fitted inhibition curve with a large enough effect; inconclusive means small, poorly fitted or top-dose-only effect; inactive means no such curve, though single readings can be large or run the other way. So high a share suggests a set chosen from earlier hits. Some of the results follow.

Among the data in PubChem BioAssay AID651813 (National Center for Advancing Translational Sciences (NCATS), 2012) are Potency and max response values, retold here.
Potency means the concentration at half of the fitted maximal effect.

In the assay the target is DNA dC->dU-editing enzyme APOBEC-3G (Homo sapiens) (UniProt Q9HC16). The assay is described as follows: qHTS for inhibitors of Vif-A3G interactions: Cherry picks counterscreen.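 Further: hits raise yellow fluorescence by blocking Vif-driven A3G-eYFP degradation; nearly all actives have a fitted effect of over 70% in size.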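 On max response: max response given as percent of control signal.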 Conditions: HeLa A3G-eYFP + Vif (tagged APOBEC3G with the HIV-1 protein that degrades it), eYFP fluorescence, 24 h. From the text: The recent discovery and characterization of host restriction factors, which provide a potent defense to invading retroviruses, has provided new targets for antiviral drug development. APOBEC3G (A3G) and APOBEC3F (A3F) are potent cytidine deaminases that block HIV-1 replication; HIV-1 expresses the Vif protein, which counteracts A3G and A3F by binding to them and inducing their proteasomal degradation. The Vif-A3G and Vif-A3F interactions provide two potential targets for development of small molecules which can interfere with the ability of Vif to degrade A3G or A3F. […] To identify inhibitors that can interfere with Vif mediated degradation of A3G and A3F, we have developed Hela cell lines that stably express A3G or A3F tagged with eYFP at the C-terminal end (A3G-eYFP or A3F-eYFP, respectively) and Vif. In the absence of an inhibitor, Vif induces degradation of A3G-eYFP and A3F-eYFP, and the cells are not fluorescent. In the presence of an inhibitor, it is expected that Vif will be unable to degrade A3G-eYFP and/or A3F-eYFP, resulting in an increase in yellow fluorescence. In this counterscreen assay, Vif A3G was screened against the cherry picks ordered from the MLSMR. NIH Chemical Genomics Center [NCGC] NIH Molecular Libraries Probe Centers Network [MLPCN] MLPCN Grant: MH093245 Assay Submitter (PI): Vinay Pathak, National Cancer Institute
Sequence of DNA dC->dU-editing enzyme APOBEC-3G (Homo sapiens) (Q9HC16 whole entry, looked up): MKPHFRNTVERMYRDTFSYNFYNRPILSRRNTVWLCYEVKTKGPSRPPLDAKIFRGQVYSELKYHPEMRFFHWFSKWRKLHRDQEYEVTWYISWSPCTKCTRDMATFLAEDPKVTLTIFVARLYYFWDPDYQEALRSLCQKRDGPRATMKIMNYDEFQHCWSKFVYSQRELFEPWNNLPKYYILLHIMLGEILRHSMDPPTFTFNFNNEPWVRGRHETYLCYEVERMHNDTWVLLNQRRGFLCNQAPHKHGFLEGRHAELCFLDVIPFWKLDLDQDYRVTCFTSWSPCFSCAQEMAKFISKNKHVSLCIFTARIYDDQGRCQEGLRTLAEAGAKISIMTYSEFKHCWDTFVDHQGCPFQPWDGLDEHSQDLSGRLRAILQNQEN
A3G-Vif cells were harvested from T225 flask and resuspended in phenol free OPTI-MEM medium with 5% FBS. Then 5 uL of 140,000 cells/mL resuspended cells was dispensed into each well of low base Aurora COC 1,536-well plates (black walled, clear bottom) using a Multidrop Combi dispenser. After overnight culture at 37 deg C with 5% CO2, a total of 23 nL of compounds at 5 selected concentrations from the NPC or positive control (2 mM stock of MG132) in DMSO was transferred to each well of the assay plate using a pintool (Kalypsys, San Diego, CA), and the plates were further incubated at 37 deg C with 5% CO2 for 24 hours. After that, the plates were measured on Acumen Explorer (TTP Lab Tech). The fluorescence was detected by 488 nm/Ex and […].
As for `COc1cccc(C(=O)Nc2ncc3c(n2)CC(c2ccc(OC)cc2OC)CC3=O)c1` (configuration not stated), the Potency is 17.7 µM (active). Still for that read-out and setting: for `COC(=O)CCS(=O)(=O)c1nc(-c2ccccc2)cc(C(F)(F)F)n1` the value was 12.5 µM (active); for `O=C1C=C(Nc2ccc(Cl)cc2Cl)CC(c2ccco2)C1` (configuration not stated), 5.59 µM (active). Consider `CN1CCN(c2nc3ccccc3nc2NS(=O)(=O)c2ccc(Br)cc2)CC1`, for which the max response is -6.45% (inactive). On the same count and under the same terms, for `c1ccc(Nc2nc(-c3ccccn3)cs2)cc1` the value was 16.2% (inactive). Take `CC(=O)Nc1ccc(-c2ccnc3c2CC(C(=O)NCc2ccccc2)O3)cc1` (configuration not stated): the Potency is 0.444 µM (active). With `CC[n+]1c(/C=C/Nc2ccccc2)oc2ccccc21`, the Potency is 9.2 µM (active). The same measure, in the same setting: next, `Nc1ncnc2c1ncn2[C@@H]1O[C@H](CNCc2ccc(OCc3ccccc3)cc2)[C@@H](O)[C@H]1O`: 12.5 µM (active). For `COc1ccc2c(n1)Sc1nc3ccccc3nc1N2`, the Potency is 3.26 µM (active). For the compound `Cc1ccc(C(=O)NN(C)c2nc3ccccc3nc2C(F)(F)F)cc1`, the Potency is 6.27 µM (active). In the case of `Cc1ccc(NC(=S)N=Nc2c(O)n(C)c3ccc(S(=O)(=O)N4CCOCC4)cc23)cc1`, the max response was 0.754% (inactive). For `CN(C)c1ccc(/C=C2\C(=N)N3N=C(CC(=O)N4CCCCC4)SC3=NC2=O)cc1`, the Potency is 4.61 µM (active). With `C=CCn1c(SCc2c(C)noc2C)nc2cc(C(=O)O)ccc2c1=O`, the Potency is 17.7 µM (active). As to `O=C(NC1C/C(=N/O)c2cc3c(cc21)OCO3)C(F)(F)F` (configuration not stated), the max response was -1.11% (inactive).

Take `CN(C)c1ccc(/C=C/c2ccnc3ccccc23)c(N)c1`: the Potency is 2.91 µM (active).

In the case of `Cc1cccc(/C=C/C(=O)c2ccc([N+](=O)[O-])o2)c1`, the max response was -131% (inactive). For the compound `N#Cc1ccc(-c2ccco2)nc1SCc1ccccc1`, the max response was -26% (inactive). For `COc1cccc(N2CCN(Cc3nc4scc(-c5ccccc5)c4c(=O)[nH]3)CC2)c1`, the Potency was 12.5 µM (active). Still for that read-out and setting: next, `CCCN1C(=O)/C(=C\C=C2\N(CC)c3ccccc3C2(C)C)SC1=S`: 2.06 µM (active); `O=C1S/C(=C/c2ccc(N3CCOCC3)o2)C(=O)N1Cc1ccc(F)cc1`: 7.04 µM (active); `Cc1ccc2nccc(/C=C/c3ccc(N(C)C)cc3)c2c1`: 11.6 µM (active). With `COCCN(CCOC)Cc1c(O)ccc2c1O/C(=C\c1ccc(C)o1)C2=O`, the max response is -11.8% (inactive). For `COc1ccc(NC(=O)CSc2ccc3c4c(cccc24)C(=O)c2ccccc2-3)cc1`, the Potency was 14.6 µM (active). On the same count and under the same terms, next, `CCOC(=O)c1c(C)[nH]c(C(=O)N/N=C/c2cccc(OC)c2)c1C`: 15.8 µM (active); `Cc1ccc(NC(=O)/C=C/c2ccc([N+](=O)[O-])s2)c(C)c1`: 10.3 µM (active). On the same count and under the same terms, for `Cc1cc(N/N=C/c2ccc([N+](=O)[O-])o2)nc2ccccc12` the value was 23.1 µM (active); for `Cc1ccc(-c2cc(NC=O)c3ncc(-c4cnn(C)c4)n3c2)cc1`, 3.14 µM (active). The same measure, in the same setting: for `COc1ccc(Cl)cc1NC(=O)CN(C)CC(=O)Nc1ccccc1N1CCOCC1` the value was 1.58 µM (active).

With `COCCNC(=S)N/N=C(\C)c1ccccc1O`, the max response is 6.88% (inactive).

Consider `Nc1nonc1-c1nc2ccccc2n1Cc1ccc(F)cc1`, for which the Potency was 12.5 µM (active). Still for that read-out and setting: for `COc1cc(-c2noc(C)c2/C=C/c2ccc(OC(C)=O)cc2)cc(OC)c1OC` the value was 0.627 µM (active). Same read-out and setting: for `CCCCCCNc1ccc(/C=C/c2ccnc3ccccc23)cc1` the value was 18.4 µM (active).

`O=C1CCCN1c1ccc(S(=O)(=O)Nc2ccc3c(c2)OCCO3)cc1`: the Potency was 5.59 µM (active).

Take `O=[N+]([O-])c1ccc(C2=Nc3cc(Cl)ccc3OC2)cc1`: the max response is -16.9% (inactive). On to `CCN1CCc2c(sc(NC(=O)c3ccc(S(=O)(=O)N(CC)c4ccccc4)cc3)c2C(N)=O)C1`, for which the Potency is 5.59 µM (active).

`COC(=O)c1c(-c2ccccc2Cl)noc1/C=C/N(C)C`: the max response was 16.3% (inactive). `COc1cc(N2CCCC2)c(OC)cc1/C=C1/NC(=S)NC1=O`: the max response is 60.5% (inactive).

As for `Cc1cccc2cc3c(N)c(C(=O)N4CCc5ccccc54)sc3nc12`, the Potency is 7.31 µM (active). Regarding `O=C(N/N=C/c1ccco1)c1cc(-c2ccncc2)nc2ccccc12`, the Potency was 11.2 µM (active). Same read-out and setting: next, `c1ccc(-c2nccc(-c3ccc4c(c3)OCO4)n2)cc1`: 4.98 µM (active); `COc1cc(/C=C(\C#N)c2nc3ccccc3s2)ccc1OCC(=O)Nc1ccccc1`: 15.8 µM (active).

As for `CC(C)(C)OC(=O)NC(Cc1ccccc1)C(=O)N1CCC(C(=O)NCC(=O)Nc2ccc(F)cc2)CC1` (configuration not stated), the Potency is 23.1 µM (active). Same read-out and setting: for `CCCN1CCC(=NNc2ccc(S(=O)(=O)N3CCOCC3)cc2[N+](=O)[O-])CC1` the value was 14 µM (active). In the case of `Cc1ccc(CNC(=O)c2cccc3c2C(=O)c2ccc(N4CCC(C)CC4)cc2S3(=O)=O)cc1`, the max response is -0.215% (inactive).

As to `COc1ccc(-c2n[nH]c(C)c2-c2ccc(OC)c(OC)c2)c(O)c1`, the Potency was 17.7 µM (active).

As for `Fc1cccc(F)c1/C=N/NC(=S)Nc1cccnc1`, the max response was -2.63% (inactive). Regarding `Cc1ccc(S(=O)(=O)N2CCCCC2)cc1NC(=O)Cn1ncc(Cl)c(Cl)c1=O`, the Potency was 12.5 µM (active).
